Among all 290,000 compounds or so, about 2,700 (0.93%) were called active. The sample holds actives, similar compounds and a random draw of the others, so the mix is not that of the screen. No rule for the calls is given here.

This assay concerns the target Eukaryotic translation initiation factor 4H (Homo sapiens) (UniProt Q15056). Kind of assay: eIF4H binding inhibition – biochemical, uHTS, fluorescence polarization, translation initiation inhibitor project, primary screen (AID 2012).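 Also: calls also rest on retests at 20 µM and on dose response follow-up.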 Conditions: eIF4H fluorescence polarization binding assay, stronger effect = higher value.

Regarding `O=C(/C=C/c1ccco1)Nc1cccc(-c2nc3ccccc3[nH]2)c1`, where the note is “at 35 µM”, the inhibition is -7.2% (inactive).
In the case of `Cc1cc(C)n2nc(SCC(N)=O)nc2n1`, the inhibition is, setting by setting: (at 35 µM) -5.6% (active); (confirmation average, at 20 µM) 113%.
Turning to `Cc1ccc(OCC(=O)c2cc(C)n(Cc3ccco3)c2C)c([N+](=O)[O-])n1`, the inhibition is, setting by setting: (at 35 µM) 101% (active); (confirmation average, at 20 µM) 86.9%.
With `CN1CCCC(OC(=O)COc2ccc(Br)cc2)C1` (stereo unspecified), the inhibition is 99.9% (active) (at 35 µM) and 84.2% (confirmation average, at 20 µM).
As for `COc1ccccc1NC(=O)CSc1nnc(C)n1CC1CCCO1` (stereo unspecified), where the note is “at 35 µM”, the inhibition was -1.3% (inactive).
Still for that read-out and setting: then `O=C(NC(=S)Nc1ncccn1)c1ccccc1Br`, with -2% (inactive); and `CN(C(=O)COC(=O)c1nc(Cl)ccc1Cl)C1CCS(=O)(=O)C1` (stereo unspecified), with 10.5% (inactive).
As to `CCn1c(=O)c2ccccc2n(CC(=O)N2CCCc3ccccc32)c1=O`, the inhibition (at 35 µM) is -6.1% (inactive).
As to `CN(C(=O)C1CCN(c2ncnc3c2nc2n3CCCCC2)CC1)C1CCCCC1`, the inhibition (at 35 µM) is -2.5% (inactive).
In the case of `CCNC(=S)NNC(=O)C1CCN(Cc2ccccc2)CC1`, the inhibition (at 35 µM) was 1.5% (inactive).
Take `CCC1S/C(=N/N=C/c2ccco2)NC1=O` (stereo unspecified): for the setting “at 35 µM”, the inhibition is 9.4% (inactive).
Same read-out and setting: the figure for `O=C(NCCS(=O)(=O)c1ccc(Br)cc1)c1ccccc1Cl` is -7.2% (inactive).
Same read-out and setting: the figure for `COc1ccc(CNC(=O)c2cc3c(=O)n4ccccc4nc3n(CC3CCCO3)c2=N)cc1` (stereo unspecified) is -5.4% (inactive).
`Clc1ccccc1CSc1nnc(-c2ccco2)c(-c2ccco2)n1`: the inhibition is 96.6% (active) (at 35 µM) and 94.4% (confirmation average, at 20 µM).
For `NS(=O)(=O)c1ccc(NC(=S)N2CCCC2)cc1`, the inhibition (at 35 µM) is 102% (active) and the inhibition (confirmation average, at 20 µM) stood at 104%.
The corresponding values for `Cc1ccc(OCC(=O)NC(C)c2ccccc2)c([N+](=O)[O-])n1` (stereo unspecified) are -4.1% (inactive) and -2.8%.
Take `Cc1ccc2sc(N(CCN(C)C)C(=O)/C=C/c3cccs3)nc2c1C`: the inhibition (at 35 µM) is -10.2% (inactive).
On the same count and under the same terms, the figure for `COc1cccc(Nc2ncccc2C(=O)O)c1` is -3.4% (inactive); for `CS(=O)(=O)C1=NN2C(=N)/C(=C\c3ccc(OCCOc4ccccc4)cc3)C(=O)N=C2S1` it is 16.1% (inactive).
The same measure, in the same setting: the figure for `COc1ccc(OC)c(-n2c(-c3ccn[nH]3)n[nH]c2=S)c1` is -6% (inactive); for `Cc1cc(/C=C2/SC(=O)N(CC(=O)N3CCCC3)C2=O)c(C)n1C` it is 8.5% (inactive).
Same read-out and setting: then `Cc1ccc(C(=O)O)cc1-c1ccc(/C=C2\SC(=O)N(CC(=O)Nc3ccc4c(c3)OCO4)C2=O)o1`, with 59.7% (active); and `O=C(Nc1ncc([N+](=O)[O-])s1)C1COc2ccccc2O1` (stereo unspecified), with -6.7% (inactive).
`Cc1ccc(S(=O)(=O)N(CC(=O)Nc2cccnc2)c2ccc(Br)cc2)cc1`: under “at 35 µM”, the inhibition was 2% (inactive).
In the case of `Cc1c(C)c2ccc(OCC(=O)N3CCC(C(=O)O)CC3)c(C)c2oc1=O`, the inhibition (at 35 µM) was -4% (inactive).
Same read-out and setting: then `CC(=O)Nc1ccc(NC(=O)c2sc3nc4c(c(-c5ccc(C)cc5)c3c2N)CCC4)cc1`, with -0.5% (inactive); and `Cc1cccnc1NC(=O)Cn1c(=O)oc2ccccc21`, with 4.8% (inactive).
For `O=C(N/N=C/c1c(Cl)[nH]c2ccccc12)c1sc2ccccc2c1Cl`, the inhibition (at 35 µM) is -8.2% (inactive).
On the same count and under the same terms, then `COc1ccccc1N(C)C(=O)c1cc(S(=O)(=O)N2CCc3ccccc32)cn1C`, with -9.4% (inactive); and `Cc1cc(=O)oc(C)c1C(=O)NCCN(C)Cc1ccccc1`, with 6.6% (inactive).
The same measure, in the same setting: then `CN(C)S(=O)(=O)c1ccc(N/C=C(\[N+](=O)[O-])S(=O)(=O)c2ccccc2)cc1`, with -0.3% (inactive).
The same measure, in the same setting: then `O=c1[nH]c(=S)[nH]c2[nH]c(=S)[nH]c12`, with 88.2% (active); and `CC[C@]1(c2ccccc2OC)C(=O)N(C(=O)OC)N1C(=O)OC`, with 2.4% (inactive); and `Cc1ccc(NC(=O)Nc2cccnc2)cc1`, with 2.1% (inactive).
On to `COc1cccc(NC(=O)c2ccccc2N(Cc2ccccc2)S(C)(=O)=O)c1`, for which the inhibition (at 35 µM) is -8.4% (inactive).
Same read-out and setting: then `COc1cc(CC(=O)NCc2cccs2)cc(OC)c1OC`, with -15% (inactive); and `CC(=O)NS(=O)(=O)c1ccccc1`, with -6.2% (inactive); and `C/C(=C\c1ccco1)C1Nc2cccc3cccc(c23)N1`, with 107% (active).
The same measure, in the same setting: then `Cc1c2cnn(CC(=O)NCCCN3CC(C)CC(C)C3)c(=O)c2c(C)n1Cc1ccc(Cl)cc1` (stereo unspecified), with -3.1% (inactive).
Still for that read-out and setting: the figure for `O=C(COc1ccc([N+](=O)[O-])cc1)Nc1ccc(N2CCCC2)cc1` is 13.8% (inactive); for `CCc1c(-c2ccccc2)nc(N)c(C#N)c1-c1cccs1` it is -8.4% (inactive).
In the case of `Cc1ccccc1NC(=O)CN1C(=O)N/C(=C\c2cccn2-c2cccc(C(=O)O)c2)C1=O`, the inhibition by setting is: (at 35 µM) 89.1% (active); (confirmation average, at 20 µM) 86.1%.
Turning to `Cc1cc(F)ccc1S(=O)(=O)N1CCCOC1CNC(=O)C(=O)NCCC1=CCCCC1` (stereo unspecified), the inhibition (at 35 µM) is -0.8% (inactive).
In the case of `O=C(CCN1C(=O)c2ccccc2C1=O)Nc1cccc(F)c1`, the inhibition (at 35 µM) is 0.6% (inactive).

As usually defined, the inhibition is the change of the read-out against control, counted positive when it falls.

Source of the values: PubChem BioAssay AID2012 (Sanford-Burnham Center for Chemical Genomics, 2009).
